# Assay outcomes from PubChem.
# ALDH1A1 inh – blocks purified human ALDH1A1 activity. P00352. actives 7.3% (n = 220,000). Purified ALDH1A1, NADH fluorescence, propionaldehyde substrate. Potency, µM (doses to about 75.3 µM), for inactives: at the highest dose activity, negative = inhibition, most hits filed as inhibitors. AID 1030; active means well fitted inhibition curve with a large enough effect, not every such curve was filed as active; inconclusive means small, poorly fitted or top-dose-only effect, or another doubt; inactive means no such curve, though single readings can be large or run the other way;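 further: plate controls were no enzyme wells and a reference inhibitor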
# Target sequence (P00352 whole entry, looked up): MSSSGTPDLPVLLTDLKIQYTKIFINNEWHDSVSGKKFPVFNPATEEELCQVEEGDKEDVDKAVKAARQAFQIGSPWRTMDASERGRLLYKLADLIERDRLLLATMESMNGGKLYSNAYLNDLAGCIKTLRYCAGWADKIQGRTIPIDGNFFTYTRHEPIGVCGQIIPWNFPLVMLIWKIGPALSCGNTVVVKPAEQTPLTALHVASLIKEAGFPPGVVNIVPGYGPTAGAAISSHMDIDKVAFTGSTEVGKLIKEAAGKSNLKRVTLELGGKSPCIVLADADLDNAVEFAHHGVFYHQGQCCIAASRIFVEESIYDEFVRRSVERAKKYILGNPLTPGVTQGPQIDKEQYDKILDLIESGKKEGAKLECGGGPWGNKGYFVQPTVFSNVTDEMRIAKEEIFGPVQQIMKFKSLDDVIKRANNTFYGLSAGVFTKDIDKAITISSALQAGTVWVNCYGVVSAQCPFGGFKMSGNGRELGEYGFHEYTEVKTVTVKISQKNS
# HTT aggregate – mutant huntingtin aggregation inhibition | actives 1.1% (n = 220,000) | PC12 HttQ103-GFP aggregates, Acumen cytometry, 40 h | Potency, µM (titrated, usually from 46.1 µM), without a hit: top-dose activity change, negative = inhibition, usual class: inhibitors; further: on the % scale 0 is the no-effect control and ±100 the full control effect; nearly all actives have a fitted effect of over 60% in size
#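 Ecdysone-promoter PC12 model expressing HTT exon 1 Q103 fused to GFP, induced by tebufenozide at 100 nM final. Compounds titrated; aggregates sized 1–25 µm scored on a 488 nm laser cytometer.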
# Lamin A splicing – changes lamin A minigene splicing in HeLa cells | HeLa LMNA splicing GFP/RFP minigene ratio, 48 h | Potency, µM (titrated, usually from 46.1 µM), for the others: at the highest dose ratio change, negative = inhibition, hits mostly inhibitors | actives 0.01% (n = 200,000); active means well fitted inhibition curve with a large enough effect in the signal ratio, with a control signal flat, not every such curve was filed as active; inconclusive means small, poorly fitted or top-dose-only effect, or effect the other way, or a change in a side signal; the % refers to the signal ratio; further: on the % scale 0 is the no-effect control and ±100 the full control effect
#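 Read-out is the ratio of GFP to DsRed2 object intensity, acquired by 488 nm laser-scanning cytometry on HeLa lamin A-EGFP minigene reporter cells. Compound incubation 48 hrs at 37 °C in Opti-MEM with 2% FBS; DMSO 0.5% final.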
# HPGD inh – blocks human HPGD enzyme activity | purified HPGD, NADH fluorescence kinetic, PGE2 substrate | Potency, µM, inactives show at the top dose activity change, negative = inhibition, most hits filed as inhibitors | actives 4.3% (n = 150,000) | AID 894; active means well fitted inhibition curve with a large enough effect, not every such curve was filed as active; inconclusive means small, poorly fitted or top-dose-only effect, or another doubt; inactive means no such curve, though single readings can be large or run the other way; further: on the % scale 0 is the no-effect control and ±100 the full control effect
# Target sequence (P15428 whole entry, looked up): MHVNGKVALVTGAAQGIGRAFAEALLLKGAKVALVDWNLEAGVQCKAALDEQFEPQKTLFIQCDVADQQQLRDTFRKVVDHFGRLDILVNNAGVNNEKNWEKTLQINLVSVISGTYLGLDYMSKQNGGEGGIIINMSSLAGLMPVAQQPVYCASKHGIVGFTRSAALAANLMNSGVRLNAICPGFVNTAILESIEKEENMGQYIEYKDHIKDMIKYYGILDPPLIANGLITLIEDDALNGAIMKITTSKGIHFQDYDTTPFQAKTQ
#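 20 nM HPGD preincubated 15 min at room temperature with compound in 50 mM Tris-HCl pH 8, 0.01% Tween 20. Started with 1 mM NAD+ and 30 uM prostaglandin E2; NADH fluorescence (360/450 nm) read 5 times over 30-s intervals, last minus first.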
# HTT ATP protect – cytoprotection in Huntington HTT-Q103 PC12 cell model; PC12 HTT-Q103 induced, cytoprotection, ATP luminescence, 40 h; Potency, µM (highest dose often 56.4 µM), for inactives: cytoprotection (ATP increase), hits mostly activators; actives 0.14% (n = 230,000); AID 1471; further: % of control where 0% means no effect; nearly all actives have a fitted effect of over 45% in size
#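 Compounds added alongside 100 nM tebufenozide, which induces toxic Q103 huntingtin exon 1-GFP in stable PC12 cells; surviving cells quantified by luminescent ATP measurement. Medium: phenol red-free DMEM, 5% equine and 5% calf serum.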
# The depositor's hits bear a star; ? = inconclusive; . = no result shown; [ ] = another dose, or the depositor's remark. Sampled rows, rich in hits. Any-hit rate of the full collection: about 8.8%. Unless noted, the call rests on the fitted dose curve; in most records, active means well fitted curve in the direction sought with a large enough effect; inconclusive means small, poorly fitted or top-dose-only effect, or another doubt; inactive means no such curve, though single readings can be large; an effect the other way counts as inactive or inconclusive. Potency means the concentration at half of the fitted maximal effect.
SMILES,ALDH1A1 inh,HTT aggregate,Lamin A splicing,HPGD inh,HTT ATP protect
O=C(CN(CCc1ccccc1)S(=O)(=O)c1ccc(Cl)cc1)N/N=C/c1ccc2c(c1)OCO2,?,-4%,-13%,-9%,6%[10 µM]
COc1ccc(/C=C2\SC(=S)NC2=O)cc1OS(=O)(=O)c1ccc(NC(C)=O)cc1,0.71µM*,17%,.,.,-39%
CN1CCN(C(c2cccs2)c2nnnn2Cc2ccc(F)cc2)CC1 (configuration not stated),?,41%[9.22 µM],.,.,35%[10 µM]
Cc1nc(NCCN2CCOCC2)c2nnn(Cc3ccccc3Cl)c2n1,16µM*,3%,-14%,-12%,-9%
Cc1cc(C)c2c(=O)n(CC(=O)N3CCC(Cc4ccccc4)CC3)sc2n1,7.1µM*,?,-4%,4.5µM*,11%[10 µM]
COc1ccccc1NS(=O)(=O)c1cc(NC(=O)c2cccs2)ccc1N1CCCCC1,-13%,?,?,-17%,-21%[0.074 µM]
CCn1c(=O)n(CC(=O)Nc2ccc(F)cc2)c(=O)c2ccccc21,3%,-13%,.,.,-7%
N#CNC(N)=Nc1ccc(Cl)cc1,?,.,.,-18%,2%[10 µM]
COc1ccc(NCc2nnc(SCC(=O)c3ccc(OC)cc3)n2C)cc1,6.3µM*,17%,1%,-21%,-13%
CCS(=O)(=O)c1c([N+](=O)[O-])ncn1C,-2%,3.5µM*,?,-9%,.
N#Cc1cc2c(nc1SCC(=O)Nc1sc3c(c1C#N)CCC3)CCCCCC2,16µM*,-2%,3%,-10%,-20%
O=C1C2=C(Nc3ccccc3SC2c2ccco2)c2ccccc21 (configuration not stated),6.3µM*,15%,10%,-28%,5%
O=C(Nc1c2c(nn1-c1ccc(Cl)cc1)CS(=O)(=O)C2)c1cccc(F)c1,.,.,-8%[46 µM],.,.
CC1=C(C(N)=O)C(c2cccc(F)c2)n2nc(SCc3ccccc3)nc2N1 (configuration not stated),.,.,21%[46 µM],.,.
COc1ccc(C=O)cc1COc1c(F)c(F)cc(F)c1F,?,6%,2%,-14%,10%
Cc1nc(NC2CCCCC2)c2nc(-c3ccccc3)n(CC3CCN(C)CC3)c2n1,?,.,.,?,-63%
CCOC(=O)CNS(=O)(=O)c1cc(-c2nn(C)c(=O)c3ccccc23)ccc1C,?,-15%,-10%,16µM*,14%
CCOC(=O)/C(C#N)=C1/C=CN(C)C=N1,14µM*,12%,5%,25µM*,-15%
Cn1c(=O)c(C(=O)NCC2CCCO2)c(O)c2ccccc21 (configuration not stated),-3%,-11%[9.22 µM],9%[46 µM],.,-16%[10 µM]
COc1ccccc1/C=C1\SC(=S)N(N2C(=O)CCCC2=O)C1=O,25µM*,2%[9.22 µM],?,.,21%
CCS(=O)(=O)N1CC(=O)N(c2cc(Cl)ccc2C)C(C)(C(=O)NC2CCCCCC2)C1 (configuration not stated),.,.,3%[46 µM],.,.
CSc1nsc(/C=C/Nc2ccc(C(=O)O)cc2)c1C#N,10µM*,21%,17%[9.22 µM],.,1%
COC(=O)[C@H](COC(C)(C)C)NC(=O)O[C@H]1C(=O)c2cc(OC)ccc2O[C@@H]1c1ccc(OC)c(Br)c1,-12%,.,.,-12%,.
CCn1c2ccccc2c2cc(C3C(C#N)=C(N)Oc4n[nH]c(COC)c43)ccc21 (configuration not stated),1.8µM*,19%,?,?,-36%
NCCC(=O)NCCc1cnc[nH]1,5%,.,?,-9%,-2%[40.3 µM]
SMILES,ALDH1A1 inh,HTT aggregate,Lamin A splicing,HPGD inh,HTT ATP protect
COc1cc(C=O)ccc1OCCSc1ccc(C)cc1,?,-14%,-17%,18µM*,7%[10 µM]
O=C(/C=C/c1ccccn1)c1cc(Br)ccc1O,22µM*,-13%[9.22 µM],.,.,-1%[10 µM]
Cc1cc(C)cc(N(CC(=O)N2CCc3ccccc32)S(=O)(=O)c2c(C)noc2C)c1,8.9µM*,-3%,1%,-14%,11%
CC(/C=N/NC(=S)Nc1cccc(S(=O)(=O)N(C)C)c1)c1ccccc1 (configuration not stated),7.9µM*,-21%,-12%,35µM*,19%[10 µM]
COc1ccccc1CN1CCN(Cc2nc(Cc3ccccc3)no2)CC1,-2%,4%[9.22 µM],?,.,7%[10 µM]
O=C1Nc2ccccc2S/C1=C/NCc1ccccc1Cl,4.5µM*,17%,-15%[9.22 µM],.,7%
O=C(CSc1nc2ccccc2c(=O)n1Cc1ccco1)c1ccc(F)cc1,11µM*,0%,?,-30%,3%[10 µM]
Cc1cccc2c(=O)cc(CSCC(=O)Nc3ccc(Cl)cc3)[nH]c12,.,.,-1%[46 µM],.,.
COc1c(S(=O)(=O)n2nc(C)cc2C)ccc(Cl)c1Cl,28µM*,6%,?,22µM*,-4%
Cc1onc(-c2ccccc2Cl)c1C(=O)N1CCN(C(=O)c2ccco2)CC1,22µM*,?,?,-7%,-8%
COCCNC(=O)CN(C(=O)CCC(=O)Nc1ccccn1)c1ccc(F)cc1,-8%,1%,-2%,-5%,-10%
Cn1c(C(=O)NCCc2ccccc2)cc2cc(S(=O)(=O)N3CCCCC3)ccc21,.,.,-1%[46 µM],.,.
COc1ccc(Nc2nc(Nc3ccc(OC)cc3)nc(-n3[nH]c(=O)c(C)c3C)n2)cc1,25µM*,?,-5%,-17%,-68%
COc1ccccc1N1CCN(C(=O)CSc2nnc(NC(=O)C(C)C)s2)CC1,8.9µM*,3%[9.22 µM],?,.,-5%[10 µM]
Cc1ccc(OC(C)C(=O)N2CCN(CCc3ccncc3)CC2)cc1C (configuration not stated),.,.,5%[46 µM],.,.
O=C(O)[C@H](C1NCCS1)N1Cc2ccccc2C1 (some centres not stated),3%[13.5 µM],.,.,-2%,.
OC(c1ccc(OCc2ccccc2)cc1)c1nnc(-c2ccccc2)o1 (configuration not stated),-2%,?,?,20µM*,-8%
COc1ccc(NC(=O)CSc2c(C)n[nH]c2C)cc1,16µM*,-7%,-7%,-14%,24%
CC1=C(C(=O)N(C)C)C(c2ccc(C)s2)NC(=S)N1 (configuration not stated),25µM*,14%,18%[46 µM],.,-40%
Cc1c(C(=O)N2CCC(C)CC2)c(S(=O)(=O)Nc2ccc(OC(F)(F)F)cc2)c(C)n1C,.,.,6%[46 µM],.,.
CCOc1ccc(OC(=O)c2cn(-c3cccc(OC)c3)c(=O)c3ccccc23)cc1,.,.,2%[46 µM],.,.
COC1CCCCC1NS(=O)(=O)c1ccccc1 (configuration not stated),?,-2%,-7%,-2%,5%[10 µM]
Cc1nn(-c2cccc(C(=O)O)c2)c(C)c1Oc1ccccc1O,13%,18%,4%,-16%,-8%[10 µM]
COc1ccc(Cl)cc1NC(=O)COC(=O)CNC(=O)c1ccc([N+](=O)[O-])c(C)c1,9%,?,-6%,-20%,.
O=S(=O)(Nc1cccc(Cl)c1)c1ccc2oc(=S)[nH]c2c1,1µM*,16%,.,.,-51%
Cc1ccc(NC(=O)CSc2nnc(CN3CCOCC3)n2C)cc1C,32µM*,12%,4%,-18%,.
